BoNT-A LC inh2 – BoNT/A light chain protease inhibitors, primary screen, biochemical, flow cytometry, MLPCN library; Botulinum neurotoxin type A light chain protease (Clostridium botulinum A str. ATCC 3502); multiplex microsphere protease substrate cleavage; inhibition, % at 10 µM; 0.17% of 360,000 active; AID 588499, 2011; note: plate controls were buffer without enzyme for full effect and enzyme alone for no effect
Autofluor counter – compound fluorescence in toxin protease inhibitor counterscreen | compound autofluorescence counterscreen, microsphere flow cytometry; stronger effect = higher value | fluorescence intensity (concentration not given with the values) | 3.1% of 360,000 active | AID 624483; in the data active = fluorescence intensity above about 16000; inconclusive = no clear call, values can overlap the other calls
Anthrax LF prot – Bacillus anthracis LF protease inhibitors, primary screen, biochemical, multiplex microsphere, MLPCN library | Lethal factor (Bacillus anthracis), P15917 | multiplex microsphere protease cleavage assay | inhibition, % at 10 µM | 0.12% of 360,000 active | AID 588501, 2011; note: plate controls were buffer without enzyme for full effect and enzyme alone for no effect
BoNT-F LC inh – BoNT/F light chain protease inhibitors, primary screen, biochemical, flow cytometry, MLPCN library; inhibition, % at 10 µM; AID 588497, 2011; Multiplex microsphere protease cleavage assay; Botulinum neurotoxin type F light chain protease (Clostridium botulinum); 0.22% of 360,000 active; in the data active = inhibition above about 35%, passing the limit was not always enough; inconclusive = no clear call, values can overlap the other calls; note: plate controls were buffer without enzyme for full effect and enzyme alone for no effect
MazEF act – activators of E. coli MazEF toxin-antitoxin RNase, primary screen, biochemical, fluorescence, uHTS | Endoribonuclease toxin MazF (Escherichia coli (strain K12)), P0AE70 | FAM/BHQ RNA-DNA oligo cleavage fluorescence, 5 h | activation, % at 20 µM | 0.32% of 350,000 active; in the data active = activation above about 50%
Target sequence (P0AE70 whole entry, looked up): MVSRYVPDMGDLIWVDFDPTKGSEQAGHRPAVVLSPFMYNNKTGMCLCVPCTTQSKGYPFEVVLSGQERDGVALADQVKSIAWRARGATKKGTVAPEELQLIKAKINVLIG
An asterisk follows results filed as active; ? = inconclusive; nt = not tested or not shown; + = active, no number. An excerpt weighted towards active compounds, which were near 3.7% of everything screened. Cut-off read from the data, not from the text of the source, unless noted: active = inhibition above about 30%; inconclusive = no clear call, values can overlap the other calls; inactive = below that.

SMILES	BoNT-A LC inh2	Autofluor counter	Anthrax LF prot	BoNT-F LC inh	MazEF act
CC1(C)OC(=O)C2=C(C[C@@H](C3CCCC3)O[C@H]2CCc2cccc(Cl)c2)O1	0	5445	0	10	nt
COc1ccc(N2C3=[N+](CCCC3)CC2(C)O)cc1 (stereo unspecified)	-3	16662*	-4	-4	6
C/C=C/c1c(F)c(F)c(Oc2ccc(C(=O)O)cc2)c(F)c1F	3	21781*	-7	2	2
O=C(CN1CCOCC1)NCc1ccccc1	0	7755	-4	2	-5
C[C@@H]1CN([C@H](C)CO)C(=O)CCCn2cc(nn2)CO[C@H]1CN(C)S(=O)(=O)c1ccccc1C#N	0	3404	2	-5	3
CCN(CC)C(=O)C1=C(C)N(Cc2ccccc2)C(=O)C(CC(=O)NCc2cccc3ccccc23)C1 (stereo unspecified)	0	3117	-9	-9	7
c1ccn(-c2ccc(-c3ccn[nH]3)cc2)c1	0	4460	-4	-2	+
COc1c(C)cc(Br)cc1C(=O)Nc1ccccc1C	-1	4677	-2	-3	-326
CCCCCOC(=O)c1c(N)n(CCOC)c2nc3ccccc3nc12	1	20661*	1	-2	10
COC(=O)c1c(NC(=O)C2CC=CCC2C(=O)O)sc(C)c1C (stereo unspecified)	?	22701*	3	1	-10
COc1ccccc1CNC(=O)c1ccc(S(=O)(=O)N2CCCC2)cc1	-1	24898*	-1	-2	-1
CC1(C)C2CC=C(CN3CCOCC3)C1C2 (stereo unspecified)	1	22704*	-1	1	5
Cc1ccc(-c2noc(CSc3nnc(Cc4cccs4)n3-c3ccccc3)n2)cc1	-1	6099	1	0	3
CCN(CC)C(=O)C1=C(C)N(CCCN2CCCC2=O)C(=O)C(CC(=O)NCc2cccs2)C1 (stereo unspecified)	0	2880	-2	1	3
N/C(Cc1ccc(Cl)cc1)=N\OC(=O)c1ccccc1	1	4345	-1	42*	3
COc1ccc(C(=O)Cn2c3ccccc3n3nc(CCC(=O)O)c(=O)nc23)cc1OC	0	20229*	2	-1	0
O=C(COC(=O)/C=C/c1ccccc1)NCc1ccco1	0	3637	1	3	7
Cc1ccc(S(=O)(=O)N2CCCCC2)cc1NC(=O)CSc1nnc(C2CC2)n1C	0	3575	2	0	8
O=C(Cn1c(C(=O)NCCCN2CCOCC2)cc2sccc21)c1ccccc1	-3	24194*	-2	-2	5
O=C(NCCN1CCOCC1)C(=O)NCC1OCCN1S(=O)(=O)c1ccc(Cl)cc1 (stereo unspecified)	-1	3659	-3	1	8
COC(=O)c1ccc2c(c1C(=O)OC)CN(S(=O)(=O)C(C)(C)C)[C@H]2CCO	0	4104	1	-5	-5
CCOC(=O)C1=C[C@@H](c2ccccc2)N(S(=O)(=O)c2ccc(C)cc2)[C@H]1c1cccc(Cl)c1	-1	4480	-8	1	nt
COc1ccc(OCCC(=O)OCC(=O)NC(=O)NC(C)C)cc1	nt	nt	nt	nt	8
CCOC(=O)c1c(N)n(CCOC(=O)c2cccs2)c2nc3ccccc3nc12	2	8086	-1	-10	0
CCCCCCn1c(=O)n2n(c1=O)C[C@]1(OC(=O)NCc3ccco3)CN(S(=O)(=O)c3ccc(C)cc3)C[C@]1(O)C2	0	3618	-4	0	1
SMILES	BoNT-A LC inh2	Autofluor counter	Anthrax LF prot	BoNT-F LC inh	MazEF act
CCSc1ncnc2c1oc1ccccc12	7	16868*	-15	10	6
COc1cc2c3c(c1)-c1c(sn(-c4cc(OC)ccc4OC)c1=S)C(C)(C)N3C(=O)C2=O	2	21539*	-6	1	15
Cc1cc(C)c(S(=O)(=O)ON2C(=O)c3ccccc3C2=O)cc1C	?	23962*	-3	0	-7
O=C(NC(=S)Nc1nc(-c2ccccc2)cs1)c1cccnc1	-2	4212	-6	-11	-13
O=C(c1ccccc1[N+](=O)[O-])N1CCC(Cc2ccccc2)CC1	-2	22923*	0	-3	-6
COCCCNC(=O)Cn1cnc(C(=O)Nc2ccc(C)c(C)c2)n1	0	3966	2	-6	5
CN(c1ccc([N+](=O)[O-])cc1C(=O)Nc1ccccc1)C1CCCCC1	3	21198*	-4	4	-5
CSc1nc(NCc2ccco2)c2sc3nc(C(C)C)c4c(c3c2n1)CC(C)(C)OC4	?	19909*	0	0	19
Cc1cc(OC(=O)CCNC(=O)OC(C)(C)C)c2c3c(c(=O)oc2c1)CCC3	2	22958*	-2	0	2
Cc1onc(-c2ccccc2)c1C(=O)Nc1nc(-c2cc(F)ccc2F)cs1	0	20225*	-3	-1	-9
COc1ccc(OC)c(/C=C2\N=C(c3ccccc3)OC2=O)c1	8	4261	2	15	+
c1ccc2c(-c3cc(NCc4ccncc4)n4nccc4n3)cccc2c1	0	3135	1	-3	nt
CCc1nnc(NC(=O)Cn2nc(-c3ccccc3OC)ccc2=O)s1	?	22524*	-3	1	44
CC(=O)NCCC(=O)Nc1cc(S(=O)(=O)N2CCOCC2)ccc1N1CCCC1	-6	6892	0	-9	0
NC(=S)N/N=C/c1ccc(C23CC4CC(CC(C4)C2)C3)cc1	nt	nt	nt	nt	-37
CCCCn1c(N)c(N(CC(C)C)C(=O)c2ccco2)c(=O)[nH]c1=O	0	5206	-4	-12	1
COCCNc1nc(Oc2cccc3ccccc23)c2sccc2n1	0	3686	-7	0	nt
O=C(O)Cn1cc(C(=O)c2ccccc2F)c2ccccc21	-3	3712	11	?	4
COc1nc(-c2ccc(C)cc2)ccc1-c1noc(-c2ccco2)n1	1	4596	5	-3	-19
Nc1nnc(SCC(=O)N2CCN(Cc3ccccc3)CC2)s1	?	16406*	2	0	-1
CCOc1ccccc1Nc1nc(N)nc(CSc2nncn2C)n1	0	23051*	-5	1	1
COc1cccc(CNC(=O)C2CCN(S(=O)(=O)N3CCCCC3)CC2)c1	-5	21716*	-2	-2	-5
O=C(CSc1ncn(-c2ccccc2)n1)Nc1nc(-c2ccccc2)cs1	?	20833*	-10	1	-6
CN(C)CCN1CCN(C2CN(CCc3ccccc3)S(=O)(=O)C2)CC1 (stereo unspecified)	0	6330	-3	-2	nt
CCCN(CCC)C(=O)CSc1nc2ccsc2c(=O)n1NC(=O)c1ccccc1	2	?	-3	?	10
CCc1c(C(=O)NCc2ccc3c(c2)OCO3)[nH]c(C)c1C(C)=O	-2	17026*	-3	-3	-9

Compound activity deposited in PubChem by several laboratories.
